D3 antag – D3 dopamine receptor (human) antagonism. max response, negative = inhibition, %. actives 2.5% (n = 360,000). D3R cells, DiscoveRx beta-arrestin luminescence, antagonist mode; active compounds read low; in the data active means max response below about -50%; inconclusive means no clear call, values can overlap the other calls
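Cells plated overnight at 1500 cells/well, then exposed to library compounds with dopamine controls for 90 minutes at 37 degrees C. DiscoveRx reagent added for 30–60 minutes at room temperature; luminescence read, quantitative HTS format.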
TRPML1 agonist – agonists of human TRPML1 channel. Q9GZU1. TRPML1-expressing cells, Ca2+ dye fluorescence, FDSS. activation, % (no concentration beside the values). actives 0.12% (n = 410,000). AID 624414; in the data active means activation above about 50%; inconclusive means mostly about 30% to 49%
Target sequence (Q9GZU1 whole entry, looked up): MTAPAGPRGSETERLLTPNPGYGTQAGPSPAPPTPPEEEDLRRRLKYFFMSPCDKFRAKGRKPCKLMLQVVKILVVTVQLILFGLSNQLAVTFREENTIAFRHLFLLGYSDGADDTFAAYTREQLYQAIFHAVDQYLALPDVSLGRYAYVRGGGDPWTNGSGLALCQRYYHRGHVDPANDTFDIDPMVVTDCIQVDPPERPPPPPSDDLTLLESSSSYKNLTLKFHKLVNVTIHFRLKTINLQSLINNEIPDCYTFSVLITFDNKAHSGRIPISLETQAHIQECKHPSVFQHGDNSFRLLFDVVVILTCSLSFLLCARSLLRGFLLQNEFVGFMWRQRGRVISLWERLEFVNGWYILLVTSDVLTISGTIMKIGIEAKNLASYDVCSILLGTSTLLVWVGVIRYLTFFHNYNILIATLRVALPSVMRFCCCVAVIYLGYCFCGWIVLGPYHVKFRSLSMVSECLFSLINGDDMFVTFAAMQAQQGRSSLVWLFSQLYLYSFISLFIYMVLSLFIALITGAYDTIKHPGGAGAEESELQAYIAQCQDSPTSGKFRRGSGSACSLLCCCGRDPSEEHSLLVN
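Calcium fluorescence on an FDSS kinetic reader gave the read-out. Tet-induced TRPML1-DL cells were plated overnight, dye-loaded (Ca8 with quencher, 45-90 min, room temperature, dark), then read 110 s after compound addition, and again 110 s after 4uM final 54-4 (EC80).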
D3 ag – D3 dopamine receptor (human) agonism; P35462; D3R DiscoveRx beta-arrestin cells, luminescence, 90 min; max activation, %; actives 0.58% (n = 410,000); AID 652048; in the data active means max activation above about 30%
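Agonist mode: compounds and dopamine controls were applied to plated cells for 90 min at 37 degrees C after an overnight attachment at 1500 cells/well. Luminescent read-out followed 30 - 60 minutes at room temperature with DiscoveRx detection reagent.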
TRPML1 blocker – blocks the human TRPML1 channel; actives 0.02% (n = 390,000); AID 624415; activity change, negative = inhibition, % (no concentration beside the values); TRPML1-inducible cells, Ca2+ dye fluorescence, FDSS; active compounds read low; inhibition of EC80 agonist-evoked calcium signal; in the data active means activity change below about -50%; inconclusive means between about -30% and that limit;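 further: stimulus is agonist 54-4 at its EC80 concentration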
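Calcium fluorescence in TRPML1-DL cells induced overnight with Tet: a 110 s read after compound pin addition, then a 110 s antagonist read after challenge with 54-4 at 4 uM final (EC80).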
Large screens that a line does not name were inactive. Sampled rows, rich in hits. Any-hit rate of the full collection: about 2.9%.

COc1ccc(S(=O)(=O)N2c3ccc(Cl)cc3[C@@](O)(c3ccccc3Cl)[C@H]2C(=O)N2CCC[C@@H]2C(N)=O)cc1OC	none (no result: D3 antag, TRPML1 agonist, TRPML1 blocker)
CCCCN1C(=O)/C(=C/C=C2/CC(C)(C)CN2C)SC1=S	TRPML1 agonist 52.8
Cc1nn(CCC(=O)NCc2ccc(Cl)cc2)c(=O)c2nn(-c3ccccc3)c(C)c12	D3 ag 56.6 (no result: D3 antag)
COc1ccccc1NC(=O)c1cc2c([nH]c1=O)CC(C)(C)CC2=O	none (no result: D3 antag)
CCCCN(CC)C(=O)CSc1nc2n[nH]c(C)c2c(=N)n1-c1ccc(CC)cc1	none (no result: D3 antag)
COc1ccc(C(CNC(=O)c2cc(S(=O)(=O)N3CCCCC3)ccc2C)N2CCCC2)cc1 (configuration not stated)	D3 antag inconclusive
Cc1cc(C)n(CC(=O)N/N=C/c2cc([N+](=O)[O-])ccc2O)n1	D3 antag -56
CCOc1ccc(OCC)c(NC(=O)Cn2nc(CC)n3c(cc4sccc43)c2=O)c1	none (no result: D3 antag)
CCOc1ccc(OCC)c(NC(=O)c2cnc3c(-c4ccccc4)c(C)nn3c2C)c1	none (no result: D3 antag)
O=C(NCC1CCN(Cc2cccc(Cl)c2)CC1)Nc1ccc(Cl)cc1	D3 antag -61
COc1ccc(NC(=O)Cn2c(=O)ccc3cc(S(=O)(=O)N4CCCC4)ccc32)cc1Cl	none (no result: D3 antag)
Clc1ccccc1N1CCN(Cc2ccco2)CC1	D3 antag -56
CCOc1ccc(OCCC(=O)N(CC)CC(=O)Nc2ccccc2OC)cc1	D3 ag 31
CCCn1cc(SCC(=O)Nc2cc(C)on2)c2ccccc21	none
Cc1ccc(Oc2cc([N+](=O)[O-])cc3c2C(=O)Nc2ccccc2O3)cc1	D3 ag 49
C/C(=N\NC(=O)C(c1ccccc1)c1ccccc1)c1ccccn1	D3 antag -76
COc1ccc(C(=O)NC2CCCN(Cc3ccccc3F)C2)c(OC)c1OC (configuration not stated)	none
Cc1noc2c1C(c1ccc(N(C)C)cc1)C1=C(CC(C)(C)CC1=O)N2 (configuration not stated)	D3 antag -78
CN(C)C(CNC(=O)c1cc(S(=O)(=O)N(C)c2ccc(F)cc2)ccc1Cl)c1cccs1 (configuration not stated)	none
COc1cc(C(CCN2CCCC(C)C2)c2c(OC)cc(OC)c3c(C)cc(=O)oc23)cc(OC)c1OC (configuration not stated)	none (no result: D3 antag, D3 ag)
COc1ccc(-c2nc(C)c(CCNS(=O)(=O)c3cc(C)c(C)cc3C)s2)cc1	none (no result: D3 antag)
CCOc1ccccc1NC(=O)c1ccc2c(c1)CCN2S(C)(=O)=O	none (no result: D3 antag)
CCC(c1nnnn1C(C)(C)CC)N1CCN(c2ccccc2F)CC1 (configuration not stated)	none
COc1cccc(C(=O)NCCS(=O)(=O)N2CCCC2)c1	D3 antag -63
CNCC(=O)N[C@@H](CCCN=C(N)N)C(=O)N[C@H](C(=O)N[C@@H](Cc1ccc(O)cc1)C(=O)N[C@H](C(=O)N[C@@H](Cc1cnc[nH]1)C(=O)N1CCC[C@H]1C(=O)N[C@@H](C)C(=O)O)C(C)C)C(C)C	none (no result: D3 antag, TRPML1 agonist, TRPML1 blocker)
C=C1C=C(C)n2ncc(C(=O)Nc3cccc(C(=O)Nc4cccc(C(F)(F)F)c4)c3)c2N1	none (no result: D3 antag, D3 ag, TRPML1 blocker)
COc1ccc(C(=O)Nc2cc(-c3ccccc3)nn2-c2ccccc2)cc1	none (no result: D3 antag)
Cc1ccc(C)c(CN2CCC(CNC(=O)Nc3ccc(C)c(C)c3)CC2)c1	D3 antag inconclusive
CC1=C(c2ccc(C)cc2)S(=O)(=O)NC1=NCCCN1CCN(c2ccc(F)cc2)CC1	none (no result: D3 antag)
COC(=O)c1c(NC(=O)c2ccco2)sc2c1C(C(=O)OC)CC2 (configuration not stated)	D3 antag -50
Nc1ccc(/C=C/c2cccc3cccnc23)cc1	none (no result: D3 antag, D3 ag, TRPML1 blocker)
Cc1nc([N+](=O)[O-])c(Br)n1Cc1ccc(Cl)c(Cl)c1	D3 antag -76
COC(=O)c1cc(Br)ccc1NC(=O)Nc1ccc(C)cc1	D3 antag -80
COc1ccc(C2=Nc3ccc(OC(F)(F)F)cc3NC(c3cccnc3)=N2)cc1	D3 ag 36 (no result: D3 antag)
Cc1nc2cc(Oc3nc(NCCN(C)C)nc4ccsc34)ccc2s1	D3 antag -59.1 (no result: TRPML1 blocker)
CCCN1CCC(=O)N(C(CSc2ccc(Br)cc2)c2ccccc2)CC1 (configuration not stated)	none (no result: D3 antag, D3 ag)
CCN(CC1CCCN(CCc2cccc(F)c2)C1)C(=O)c1ccoc1C (configuration not stated)	D3 antag -51
CCn1c(CO)nc2c1c(=O)[nH]c(=O)n2Cc1ccccc1	D3 antag -80
CN1C(=O)Cc2cc(S(=O)(=O)N3CCN(c4ccc(Cl)cc4)CC3)ccc21	none
CCOC(=O)N1CCN(C(=O)CNC(=O)c2nn(-c3ccc(OC)c(OC)c3)c(=O)c3ccccc23)CC1	D3 ag 54
O=C(NCCN1CCN(c2ccccc2)CC1)Nc1cccc(Br)c1	D3 antag -75
Cc1ccc(Sc2ccc(CN3CCCCC3)cc2[N+](=O)[O-])cc1	D3 antag -106.0
Fc1ccc(NC(=S)NNc2ncc(C(F)(F)F)cc2Cl)c(F)c1	D3 antag -75
CC(=O)NCCOc1ccc(C(=O)O)cc1	D3 antag -55
CC(O)(c1ccc(F)c(F)c1)c1nc(/C=C/c2ccccc2)cs1 (configuration not stated)	none (no result: TRPML1 blocker)
Cc1nc(NCCc2ccc(O)cc2)c2nnn(Cc3ccccc3)c2n1	D3 antag -82
CCN(CC)c1ccc2nc3ccccc3[n+](CC)c2c1	D3 antag -65
COc1ccc(NC(=S)N(CCCN2CCCC2)Cc2cccs2)cc1	D3 antag -64
CN(C)c1ccc(/C=C(/C#N)C(=O)NCc2ccccc2)o1	D3 antag -88
C/C(=N\NC(=O)C1CCCN(S(=O)(=O)c2ccccc2)C1)c1ccccn1 (configuration not stated)	D3 antag -90
COc1ccc(/C=C2\CCC(C3CCCC3)C2=O)cc1 (configuration not stated)	none
c1ccc2c(c1)CCN(c1nc3ccccc3n3cnnc13)C2	none
O=C(Nc1ccc(CN2CCCCC2)cc1)Nc1ccc(Br)cc1Cl	D3 antag -79.4
O=C(Cn1cc(COc2c(F)c(F)cc(F)c2F)nn1)c1ccc(O)cc1	D3 antag -79.4
Cc1c(C)n(C)c2ccc(C(=O)NCCCN3CCN(c4ccccc4F)CC3)cc12	D3 antag -82
Oc1ccc(-c2nc3ncccn3c2Nc2ccc3c(c2)OCO3)cc1	D3 antag -55.3
Cc1ccc(CN2C3CCCC2CC(NC(=O)c2ccc(C)cc2)C3)cc1 (configuration not stated)	D3 antag -109
COc1ccc(CCN(C(=O)c2ccc(F)cc2)C2=CC3CCC(C2)N3C)cc1OC (configuration not stated)	D3 antag -56
O=C(COc1ccc2ccccc2c1)Nc1ccc(O)c(-c2nc3ccccc3o2)c1	none (no result: D3 antag, D3 ag, TRPML1 blocker)
c1coc(-c2nc3cc4ccccc4cc3nc2-c2ccco2)c1	none (no result: D3 antag, D3 ag)
C(=C\c1ccnc2ccccc12)/c1ccc2c(c1)OCO2	none (no result: D3 antag, D3 ag, TRPML1 blocker)
COc1ccc(CN2CCN(Cc3ccc(C)cc3)CC2)c(OC)c1	D3 antag -50
CC(=O)c1ccc(NC(=O)Nc2ccc(Cl)cc2)cc1	none
CCOc1ccccc1C(=O)Oc1c(S(=O)(=O)c2ccc(C)cc2)c(C)nn1-c1ccccc1	none (no result: D3 antag)
O=C1CCCC2=C1C(c1ccc(Br)cc1)c1c([nH]c(=S)[nH]c1=O)N2 (configuration not stated)	D3 antag -80.4

Bioassay records: PubChem, National Center for Advancing Translational Sciences (NCATS)
